This note sets out measurements from PubChem BioAssay.

SMILES strings stand for the structures. A number with no mark means an inactive call. The rule behind the calls is not given here. Where a SMILES comes first, the peptide text is derived from it. The star is where a group is joined. Boc = CC(C)(C)OC(=O)*

In the test the target is Pantothenate synthetase (Mycobacterium tuberculosis (strain ATCC 25618 / H37Rv)) (UniProt P9WIL5). The experiment in a line: Recombinant Mtb pantothenate synthetase (PanC) inhibitors, coupled enzyme, confirmatory (AID 375).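 Note: 0% = full reaction with vehicle and 100% = no enzyme background.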 The conditions noted are these: coupled enzyme assay; at 10 µM, stronger effect = higher value.
Sequence of Pantothenate synthetase (Mycobacterium tuberculosis (strain ATCC 25618 / H37Rv)) (P9WIL5 whole entry, looked up): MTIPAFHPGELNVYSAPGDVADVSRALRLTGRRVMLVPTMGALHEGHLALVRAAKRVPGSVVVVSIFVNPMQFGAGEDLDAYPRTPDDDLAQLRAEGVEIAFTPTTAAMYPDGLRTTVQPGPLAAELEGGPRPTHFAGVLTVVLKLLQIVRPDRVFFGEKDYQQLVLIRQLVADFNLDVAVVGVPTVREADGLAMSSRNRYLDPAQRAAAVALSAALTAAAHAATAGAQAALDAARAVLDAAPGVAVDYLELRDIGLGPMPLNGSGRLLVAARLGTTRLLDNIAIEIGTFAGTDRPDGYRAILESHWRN
The term inhibition denotes the drop in the measured response relative to a control, in per cent. As for `CCN(CC)CCNC(=O)c1ccc(N2CCCCC2)c(NS(=O)(=O)c2ccc(C)cc2)c1`, the inhibition was 12%. Regarding `CCN(CC)CCCNC1CCS(=O)(=O)C1` (stereo not given), the inhibition was 1%. `CCSc1ncc(C#N)c(=O)[nH]1`: the inhibition is 0%. Under `Cc1ccc(NC(=O)CN(C)S(=O)(=O)c2cccc3nsnc23)cc1Cl` stands 1%; under `CSCCC(NS(=O)(=O)c1ccc2c(c1)oc(=O)n2C)C(=O)NC1CCCCC1` (stereo not given), 0%. For the molecule `Clc1cccc(N2CCN(Cc3nc(-c4ccccc4)no3)CC2)c1`, the inhibition is 0%. Under `COC(=O)C1=C(C)N(c2ccc(C(=O)OC)cc2)C(=O)C1` stands 0%; under `COc1cc(NS(=O)(=O)c2ccc(Br)s2)cc(OC)c1`, 0%; under `COCCNC(=O)CSc1nc(-c2ccc(OC)c(OC)c2)cc(C(F)(F)F)n1`, 2%.

`C1COC(NC(C2CC2)C2CC2)=N1`: the inhibition was 4%.

Turning to `COc1ccccc1C(=O)Nc1nc2ccc(S(C)(=O)=O)cc2s1`, the inhibition was 0%. In the case of `Cc1cc2ccccc2c(=O)n1CC(=O)Nc1ccc2c(c1)OCO2`, the inhibition was 0%. Under `CC(Sc1nc(-c2ccccc2)cc(C(F)(F)F)n1)C(=O)N1CCCC1` (stereo not given) stands 1%; under `COc1ccccc1N1CCN(c2nc3ccccc3nc2C(C#N)C(=O)OC(C)C)CC1` (stereo not given), 1%. Then `CCOC(=O)C1CCN(C(=O)COc2ccc(Cl)cc2Cl)CC1`, with 0%; and `Cc1[nH]nc2c1C1(CCN(C(=O)c3ccccc3)CC1)C(C#N)=C(N)O2`, with 0%. Consider `COc1ccc(NC(=O)C(C)NS(=O)(=O)c2ccccc2)cc1Cl` (stereo not given), for which the inhibition was 10%. As to `Cc1ccc(Nc2nc(Oc3ccc(=O)[nH]n3)nc(N(C)C)n2)cc1`, the inhibition was 0%. Under `Cc1nc(C)c(C(=O)OCC(=O)N2CCN(c3ccccc3)CC2)s1` stands 0%; under `CN(Cc1cccs1)CC(O)COCc1ccco1` (stereo not given), 0%. Then `CN(C)S(=O)(=O)c1ccc(Oc2ccc(S(=O)(=O)N(C)C)cc2)cc1`, with 4%; and `CN(C)c1ccc(NC(=O)Nc2cccc(Cl)c2)cc1`, with 0%. Then `O=C(CCn1cccc1)N1CCc2ccccc21`, with 0%; and `COc1ccc(C(O)C(CN2CCOCC2)c2ccccc2)cc1F` (stereo not given), with 2%; and `O=C(CSc1nc2ccccc2o1)N1CCN(c2ccc(Cl)cc2)CC1`, with 0%. On to `COC(=O)CCc1c(C)c(C#N)c2nc3ccccc3n2c1N1CCCC1`, for which the inhibition was 0%. Then `Cc1nc(CCNC(=O)c2ccccc2)cs1`, with 0%; and `COc1ccc(-c2ccc(-c3noc(-c4cccs4)n3)c(OC)n2)cc1`, with 0%. Consider `Cn1nc(-c2ccc(N3CCCCC3)c(NC(=O)c3ccco3)c2)c2ccccc2c1=O`, for which the inhibition is 0%.

Take `CCCC(=O)N1CC(=O)Nc2ccc(C)cc2C1c1ccc(F)cc1` (stereo not given): the inhibition is 0%.

Regarding `COc1cc(OC)cc(C(=O)N2CCN(C(=O)c3ccc(OC)c(OC)c3)CC2)c1`, the inhibition is 1%. Then `Cc1cccc(NC(=O)Nc2cccc(C#N)c2)n1`, with 1%. Under `CCCCCn1c(CN2CCN(C(=O)OCC)CC2)nc2c1c(=O)[nH]c(=O)n2C` stands 3%. In the case of `O=C(CN1CCOCC1)N1CCCc2c1c(=O)oc1ccc(OCc3ccccc3)cc21`, the inhibition is 4%. Under `CC(C)CC(NC(=O)OC(C)(C)C)C(=O)NC(C(=O)N1CCCC1C(N)=O)C(C)C` (stereo not drawn) (Boc-Leu-Val-Pro-NH2; configuration not given here) stands 0%; under `COc1ccc2[nH]c(=O)c(CNC3CCCCC3)cc2c1`, 0%. Consider `Cc1nc2c(o1)CCc1ccccc1C2O` (stereo not given), for which the inhibition was 0%. As for `O=C(c1ccc(S(=O)(=O)N2CCOCC2)cc1)N1CCc2ccccc2C1`, the inhibition is 0%. Then `N#Cc1ccc(CSc2nnc(-c3cccs3)n2-c2ccccc2)cc1`, with 0%; and `O=C(O)c1oc2ccccc2c1-n1cccc1`, with 6%.
